# In the library only some 2.2% were active in any assay of this set; here they are far more common.
# M1 antag – human CHRM1 antagonism; P11229; inhibition, % at 3 µM; CHO-K1 hM1, Fluo-8 calcium fluorescence, ACh EC80 antagonist; actives 1.3% (n = 360,000);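 active = percent inhibition above its own plate's cutoff, namely the mean of that plate's compound wells plus 3 SD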;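 also: peak over basal fluorescence ratio during 140 s after agonist addition; 0% = ACh EC80 plus DMSO and 100% = DMSO alone without agonist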
# M4 ag – agonists of human muscarinic M4 receptor (CHRM4). activation, % at 3 µM. P08173. CHO-K1 hM4/Gqi5, Fluo-8 calcium fluorescence; vehicle 0%, full acetylcholine response 100%. actives 0.14% (n = 360,000). AID 624127;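 active = activation above the run mean over all test wells plus 3 SD, cut at about 32% in these data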;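 also: peak over basal fluorescence ratio per well then scaled between controls; 0% = DMSO wells and 100% = acetylcholine at EC100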
# Target sequence (P08173 whole entry, looked up): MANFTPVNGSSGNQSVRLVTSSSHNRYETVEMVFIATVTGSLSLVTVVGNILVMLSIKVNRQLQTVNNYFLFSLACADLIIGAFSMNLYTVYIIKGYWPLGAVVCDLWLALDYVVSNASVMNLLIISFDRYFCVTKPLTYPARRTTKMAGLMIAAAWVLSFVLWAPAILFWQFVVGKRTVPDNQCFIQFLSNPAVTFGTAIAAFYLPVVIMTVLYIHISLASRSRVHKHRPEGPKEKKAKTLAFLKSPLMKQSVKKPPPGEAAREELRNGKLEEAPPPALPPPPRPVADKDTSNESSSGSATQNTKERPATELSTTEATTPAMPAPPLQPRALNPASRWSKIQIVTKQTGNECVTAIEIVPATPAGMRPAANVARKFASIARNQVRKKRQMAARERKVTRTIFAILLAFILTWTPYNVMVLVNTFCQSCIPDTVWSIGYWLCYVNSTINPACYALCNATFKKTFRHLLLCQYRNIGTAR
# CHRM4 PAM – CHRM4 positive allosteric modulation. P08173. CHO-K1 hM4/Gqi5, Fluo-8 calcium fluorescence, ACh EC20; 0% = ACh EC20, 100% = maximal ACh. activation, % at 3 µM. actives 0.4% (n = 360,000);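 active = activation above its plate's cutoff, the mean activation of sample wells plus 3 SD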
# CHRM4 antagonist – antagonists of human muscarinic M4 receptor (CHRM4). AID 624125. CHO-hM4 cells, ACh EC80, Fluo-8 calcium fluorescence. actives 0.73% (n = 360,000). inhibition, % at 3 µM. P08173;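 active = inhibition above its plate's cutoff, the mean inhibition of sample wells plus 3 SD, cut at about 27% in these data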;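 also: 0% = acetylcholine EC80 with DMSO and 100% = DMSO without agonist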
# M1 PAM – human CHRM1 positive allosteric modulation; P11229; CHO-K1 hM1, Fluo-8 calcium fluorescence, ACh EC20; 0% = ACh EC20, 100% = maximal ACh; activation, % at 3 µM; actives 0.088% (n = 360,000); in the data active = activation above about 19%, passing the limit was not always enough
# CHRM1 agonist – activates human CHRM1 receptor; activation, % at 3 µM; P11229; actives 0.33% (n = 360,000); CHO-K1 hM1, Fluo-8 calcium fluorescence, agonist mode; 0% DMSO, 100% acetylcholine EC100;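 active = activation above the run's mean compound activation plus 3 SD, cut at about 16% in these data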;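 also: peak over basal fluorescence ratio within a 140 s kinetic read after compound addition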
# Starred values were filed as active, the others as inactive; / = no result shown.
SMILES,M1 antag,M4 ag,CHRM4 PAM,CHRM4 antagonist,M1 PAM,CHRM1 agonist
Cc1c(CC(=O)N[C@@H](C)C(=O)O)c(=O)oc2cc3occ(-c4ccccc4)c3cc12,9.1,18.1,-8.3,8.6,-3.7,-6.5
Cc1ncccc1C(=O)N1CCCC(CCC(=O)N2CCN(c3ccccn3)CC2)C1 (stereo not given),3.9,1.6,-2.4,-5.4,2.5,-1.1
Cc1c(Cl)cccc1NC(=S)N1CCN(Cc2ccccc2)CC1,-7.2,2.6,5.7,4.3,6.5,18.6*
COc1ccc(OC)c(S(=O)(=O)NCC(c2ccco2)N2CCc3ccccc32)c1 (stereo not given),-24.2,-1.4,15.5,-13.9,24.4*,1.9
O=C(COc1ccc2ccccc2c1)Nc1ccc(Cc2ccncc2)cc1,43.2*,21.7,1.5,15.9,-19.9,0.4
COc1cc(C)c(NC(=S)Nc2ccc(C)c(Cl)c2)cc1OC,15.6,1.9,11.8,-14.7,-10.2,-7.5
COc1ccccc1CCNC(=O)c1cc(-c2ccccn2)nc2ccccc12,32.0*,6.5,-3.7,2.6,-10.9,-4.1
CC(=O)c1ccc(N2CCC(c3cc(-c4ccc(Cl)cc4)n[nH]3)CC2)c([N+](=O)[O-])c1,10.8,4.2,-15.8,28.7*,-7.6,-4.6
CC(C)(C)N(Cc1ccccc1)C(=O)COC(=O)C1CCCCC1,-8.5,-0.6,0.3,-3.0,-0.4,-6.0
O=C(c1ccccc1)c1ccc2nc(-c3ccc(NC(=O)c4ccccc4Br)cc3)[nH]c2c1,11.2,7.3,-22.1,28.1*,-3.4,-3.9
CCC1CCCCN1CCCNC(=O)c1ccc2c(c1)N(Cc1c(F)cccc1Cl)C(=O)CS2 (stereo not given),99.8*,2.5,-27.9,99.5*,-22.4,-4.8
CN(CCO)CC(O)CN(c1ccccc1)c1ccccc1 (stereo not given),7.1,10.1,-20.0,-2.8,-4.3,-4.2
CN(CC(=O)Nc1c(Cl)cccc1Cl)C(=O)c1cc(-c2cccs2)nn1-c1ccccc1,12.5,10.7,-9.3,7.8,-7.8,-5.9
Cc1cc(C(=O)CN2C(=O)NC(C)(c3ccc(F)c(F)c3)C2=O)c(C)n1C1CC1 (stereo not given),-6.9,20.8,1.2,-4.1,4.9,22.1*
Cc1cc(NC(=O)c2ccco2)ccc1NC(=O)c1ccco1,3.7,2.3,13.0,-15.0,-0.2,-1.4
COc1cc2ccccc2cc1C(=O)Nc1ccc(Cc2ccncc2)cc1,29.9*,14.8,-27.9,22.1,-15.5,-0.6
Cc1ccc(/C=N/NC(=O)CSc2nnc(-c3ccc(Cl)cc3)n2-c2ccc(Cl)cc2)o1,17.8,5.4,3.0,2.5,-3.1,1.3
CC(=O)c1ccc(OCC(=O)OCC(=O)Nc2sccc2C(N)=O)cc1,34.8*,21.8,-3.9,11.6,-9.8,1.8
O=C(C[n+]1cc(-c2ccccc2)n2c1CCC2)Nc1nc(-c2ccc(F)cc2)cs1,-2.3,0.3,-5.0,9.7,-8.4,-14.8
Cc1ccc2[nH]c(=O)c(CN(Cc3cccs3)Cc3nnnn3CC3CCCO3)cc2c1 (stereo not given),-37.0,2.8,5.7,-7.3,9.7,-1.5
CCc1ccc([C@@H]2C[C@H]3CN(Cc4ccccc4OC)C(=O)[C@]34CCCN24)cc1,47.1*,1.3,-15.6,13.5,-28.5,-11.5
O=C(c1ccccc1)c1sc(N2CCCCCC2)nc1-c1ccccc1,7.2,-0.1,-9.0,3.7,-17.5,-4.3
Cc1csc(/C(=N\O)c2csc(C)n2)n1,-10.5,2.1,20.6*,-2.6,4.7,-2.0
CCOC(=O)C1(C)CCCN(C(=O)c2ccc(C#N)cc2)C1 (stereo not given),-22.3,1.2,5.8,-11.2,9.5,-4.0
COc1ccc(S(=O)(=O)N2CCN(C3CCN(Cc4ccccc4)CC3)CC2)cc1,52.7*,-0.9,-11.7,18.6,-20.0,-6.3
SMILES,M1 antag,M4 ag,CHRM4 PAM,CHRM4 antagonist,M1 PAM,CHRM1 agonist
Cc1ccc(S(=O)(=O)N2CCC(C(=O)N3Cc4ccccc4C3)CC2)cc1,-23.6,3.0,21.9*,-9.8,3.6,-2.0
O=C(NCCN1CCOCC1)c1ccc2c(c1)N(Cc1ccccc1)C(=O)CS2,30.4*,0.4,-28.6,37.2*,-20.7,-7.7
O=C(NCc1ccc2c(c1)OCO2)c1nc(S(=O)(=O)Cc2ccccc2F)ncc1Cl,8.3,9.3,-10.1,38.1*,-0.5,-4.7
CC1Sc2ccc(S(=O)(=O)N3CCC(C(=O)Nc4ccc(Cl)cc4)CC3)cc2NC1=O (stereo not given),44.8*,14.4,-12.2,30.0*,-14.2,-0.6
Cc1ccc2nc(/C(C#N)=C\c3ccc(N4CCOCC4)o3)[nH]c2c1,20.2,5.1,-5.8,6.4,-12.2,30.9*
Cc1ccc(NC(=O)CSc2nnc(NC(=O)c3ccco3)s2)cc1,-4.3,1.3,10.1,-19.6,7.0,-3.0
Cn1c(CCC(=O)OCC(=O)Nc2ccc(Oc3ccccc3)cc2)nc(=O)c2ccccc21,37.4*,0.9,6.7,-1.5,-29.2,-11.4
COc1cc(/C=N/NC(=O)c2ccc(CN3c4cccc5cccc(c45)S3(=O)=O)cc2)cc(OC)c1O,4.8,3.2,-5.0,1.6,1.4,4.5
CCN1C(=O)C(CC(=O)Nc2ccccc2Cl)N(NC(=O)c2cccc(F)c2)C1=S (stereo not given),-3.7,9.3,1.5,-8.5,4.2,-0.9
Fc1ccccc1CN1CCCN(C(=S)Nc2cccc(Cl)c2)C1,28.7*,23.2,-17.2,11.1,-13.1,9.9
Cc1ccc(C(=O)c2ccc([N+](=O)[O-])cc2)cc1,-15.7,-1.7,2.2,-5.7,12.0,-4.9
O=C1C(SCCO)=C(SCCO)C(=O)c2ccccc21,23.9,12.9,-12.2,61.1*,-4.0,6.8
Clc1ccc(OCCN2CCN(c3ncnc4sccc34)CC2)cc1,25.3*,12.1,-16.9,35.3*,-15.0,-1.9
CC(C)CC(=O)Nc1ccc(S(=O)(=O)N2CCCC2)cc1,-3.2,0.7,-6.0,8.9,3.4,-6.0
O=C1C(Cl)=C(Nc2ccc3cn[nH]c3c2)C(=O)c2ccccc21,22.9,-2.4,-14.6,39.1*,-7.7,-8.7
CCCCCCSc1cccc(-c2nc3ccc(Cl)cn3c2NCCCC)c1,-3.9,2.1,6.3,-3.0,6.4,-4.8
COc1ccc(CCn2c(=N)c(S(=O)(=O)c3ccccc3)cc3c(=O)n4ccccc4nc32)cc1,7.1,1.2,6.3,-9.8,-2.2,-3.2
O=C1NC(c2ccc(Br)cc2)Nc2sc3c(c21)CCC3 (stereo not given),-2.6,0.3,-4.7,-9.4,4.3,-3.1

# Assay outcomes (PubChem)
